# Screening results deposited in PubChem by National Center for Advancing Translational Sciences (NCATS).
# Most compounds without a hit are left out; they make up all but 18% or so of the library.
# TDP1 cell noCPT – qHTS for Inhibitors of human tyrosyl-DNA phosphodiesterase 1 (TDP1): qHTS in cells in absence of CPT. 420,000 tested, 15% active. Potency, µM (titrated, usually from 46.2 µM), for the others: at the top dose activity change, negative = growth inhibition, actives largely listed as inhibitors. DT40 Tdp1-/- hTDP1 cells, no CPT, ATP luminescence, 48 h. AID 686978, 2013; also: potency is read from the fitted curve at half-maximal effect; % is scaled to controls: 0 for no effect and ±100 for the full control effect; nearly all actives have a fitted effect of over 55% in size
#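 Cells were dispensed at 400 per well, compounds added by pin tool, plates incubated ≥48 hr at 37 °C, then CellTiter-Glo added for 30 min at room temperature before luminescence reading. Line: DT40 Tdp1-/- complemented with hTDP1; camptothecin omitted.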
# DT40 TDP1 CPT – growth inhibition of DT40 Tdp1-/-;hTDP1 cells with camptothecin (screen for TDP1 inhibitors). chicken DT40 Tdp1-/-;hTDP1 cells + 20 nM CPT, ATP luminescence, 48 h. AID 686979. Potency, µM (highest dose often 46.2 µM), inactives show at the top dose activity change, negative = growth inhibition, actives largely listed as inhibitors. 420,000 tested, 12% active; also: potency is read from the fitted curve at half-maximal effect; % is scaled to controls: 0 for no effect and ±100 for the full control effect; nearly all actives have a fitted effect of over 55% in size
#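 Cell growth measured by CellTiter-Glo luminescence after a minimum 48 h, 37 C compound exposure with 20 nM CPT in Tdp1-knockout DT40 cells stably expressing hTDP1, seeded 400/well; qHTS titration format.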
# IL-1B inflam inh – inhibitors of inflammasome signaling (IL-1 beta secretion); THP-1 LPS/ATP IL-1B secretion, AlphaLISA, 16 h; stronger effect = lower value; activity change, % at 57.5 µM; 360,000 tested, 4.7% active; in the data active = activity change below about -50%; inconclusive = mostly about -30% to -49%; also: % is scaled to controls: 0 for no effect and ±100 for the full control effect
#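 Secreted IL-1B measured by AlphaLISA bead assay after 16 h compound exposure of THP-1 cells; compounds (final up to 57.5 uM) added 1 h before LPS (250 ng/mL) and ATP (1.25 mM) stimulation; lower signal means less secretion.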
# HepG2 viability – counter-screen for TGF-b inhibitors: cytotoxicity in HepG2 cells; HepG2 CAGA-GFP viability, ATP luminescence, 18 h; Potency, µM (titrated, usually from 46.1 µM), inactives show at the highest dose activity change, negative = cytotoxicity, actives largely listed as cytotoxic; 410,000 tested, 0.76% active; AID 588856; also: potency is read from the fitted curve at half-maximal effect
#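 HepG2 CAGA-GFP cells (1000/well, DMEM with 1% FBS) received compound, then TGF-beta at 500 pg/mL final, and were incubated 18 hours at 37 degrees C. Viability was read by CellTiter-Glo luminescence. Media-only wells were set as complete cell-killing and DMSO as no toxicity.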
# TDP1 block – TDP1 (human) enzyme inhibition; 350,000 tested, 0.28% active; Potency, µM (doses to about 130 µM), inactives show top-dose activity change, negative = inhibition, hits mostly inhibitors; AID 485290; recombinant TDP1, AlphaScreen DNA substrate cleavage; Q9NUW8; also: potency is read from the fitted curve at half-maximal effect; % is scaled to controls: 0 for no effect and ±100 for the full control effect; nearly all actives have a fitted effect of over 40% in size
# Target sequence (Q9NUW8 whole entry, looked up): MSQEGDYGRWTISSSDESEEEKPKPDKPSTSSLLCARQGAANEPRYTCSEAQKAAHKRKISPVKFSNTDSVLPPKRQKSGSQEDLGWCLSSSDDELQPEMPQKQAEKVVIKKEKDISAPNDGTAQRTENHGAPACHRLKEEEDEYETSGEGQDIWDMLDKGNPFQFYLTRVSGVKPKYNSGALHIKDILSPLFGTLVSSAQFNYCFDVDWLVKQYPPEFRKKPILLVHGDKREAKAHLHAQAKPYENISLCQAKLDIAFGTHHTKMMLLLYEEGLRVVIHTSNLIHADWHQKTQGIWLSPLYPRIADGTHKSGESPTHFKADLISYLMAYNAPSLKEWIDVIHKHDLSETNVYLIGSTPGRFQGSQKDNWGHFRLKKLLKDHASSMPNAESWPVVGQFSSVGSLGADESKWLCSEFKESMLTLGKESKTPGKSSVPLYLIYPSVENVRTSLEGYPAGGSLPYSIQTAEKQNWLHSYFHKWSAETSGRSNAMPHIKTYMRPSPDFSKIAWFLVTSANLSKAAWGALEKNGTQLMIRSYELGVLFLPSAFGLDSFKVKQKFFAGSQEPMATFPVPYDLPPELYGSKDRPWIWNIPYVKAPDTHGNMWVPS
#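 AlphaScreen read-out: signal falls as enzyme removes the 3' tyrosine-FITC from a 5'-biotinylated DNA oligo (15 nM, 5 min, RT). Enzyme was E. coli-made recombinant Tdp1 at 1 nM, exposed to compound for 15 min beforehand; beads 10 ug/ml, 10 min.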
# TGFb inhibitor – TGF-b pathway inhibition; HepG2 CAGA-GFP TGF-b/SMAD3 reporter, GFP fluorescence, 18 h; TGF-beta stimulated, 500 pg/mL final; Potency, µM (titrated, usually from 46.1 µM), for inactives: at the highest dose activity, negative = inhibition, hits mostly inhibitors; 410,000 tested, 1.2% active; also: potency is read from the fitted curve at half-maximal effect; % is scaled to controls: 0 for no effect and ±100 for the full control effect; nearly all actives have a fitted effect of over 65% in size
#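 HEPG2 CAGA-GFP reporter cells (1000/well, DMEM with 1% FBS) received compounds, then recombinant TGF-beta at 500 pg/mL final for 18 hours at 37 degrees C. Per-cell GFP summed per well was normalised to unstimulated and stimulated DMSO controls before curve fitting.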
# Numbers without * were called inactive; ? = inconclusive; · = no result given; [ ] = dose if it differs, or a comment. Unless noted, calls follow the shape of the dose curve; as a rule, active = well fitted curve in the direction sought with a large enough effect; inconclusive = small, poorly fitted or top-dose-only effect, or another doubt; inactive = no such curve, though single readings can be large; an effect the other way counts as inactive or inconclusive.
SMILES,TDP1 cell noCPT,DT40 TDP1 CPT,IL-1B inflam inh,HepG2 viability,TDP1 block,TGFb inhibitor
O=C(Nc1ccc(N2CCCCC2)cc1)c1ccccn1,10µM*,16µM*,-3,-81%,8%,7%
Cn1c(=O)c2c(-c3ccccc3)n(-c3ccccc3Br)cc2n(C)c1=O,5.2µM*,4.6µM*,-1,12%,·,?
O=C(Nc1ccc2nc3n(c(=O)c2c1)CCCCC3)C(=O)N1CCN(c2ccccc2F)CC1,?,?,22,11%,7%,-10%
CSc1ccccc1OCc1cc(C(=O)NCCn2nc(C)cc2C)no1,?,12µM*,10,-10%,4%,-29%
S=c1[nH]nc(-c2ccc(Br)o2)n1Cc1ccccc1,21µM*,?,-7,-19%,5%,8%
Cc1noc(C)c1CN(C(=S)NC1CC2CCC1C2)c1ccccc1 (stereo unspecified),23µM*,?,?,-4%,-2%,0%
CCc1ccc(/C=N/NC(=O)c2cc(C3CC3)nc3ccc(Br)cc23)s1,4.6µM*,2.6µM*,24,-33%,4%,-27%
COc1cc(CNc2ccc3[nH]c(=O)[nH]c3c2)cc(Cl)c1OCc1ccc(F)cc1,15µM*,18µM*,·,-15%,3%,-16%
COc1ccc(C2c3c(ncn(Cc4ccccc4)c3=N)Oc3ccc4ccccc4c32)cc1OC (stereo unspecified),·,·,·,·,10%,·
Cc1ccc(NC(=O)c2c(C)oc3nc(C)nc(N4CCCC4)c23)c(C)c1,-10%,-2%,·,-22%,6%,-15%
COC(=O)C1=CN(c2ccc(N3CCOCC3)cc2)C(N)=C(C#N)C1c1ccc(-c2ccccc2)cc1 (stereo unspecified),5.8µM*,7.3µM*,7,·,·,·
CCCN(CC(=O)Nc1ccc(Cl)cc1Cl)C(=O)/C=C/c1cccc([N+](=O)[O-])c1,29µM*,?,?,13%,3%,?
O=C(c1nc2ccccn2c1CNCCOc1cccnc1)N1CCOCC1,-15%,-7%,-1,-5%,·,-2%
O=c1c(-c2cc3ccccc3[nH]2)nc2ccccc2n1C(CCc1ccccc1)c1nc2ccccc2[nH]1 (stereo unspecified),18µM*,?,-22,·,·,·
Cc1ccc(NC(=O)c2sc(Cl)nc2-c2ccccc2)cc1C,18µM*,?,16,2%,1%,-21%
COc1ccc(C(=O)Nc2ccc(Nc3ccccc3)cc2)cc1OC,12%,-5%,-9,-32%,·,-15%
Cc1ccc(CN(C(=O)c2ccc([N+](=O)[O-])cc2)c2ccccn2)cc1,?,?,·,-19%,7%,-26%
CCCc1ccc(C(O)c2ncc(-c3cccc(F)c3)[nH]2)cc1 (stereo unspecified),?,?,22,-39%,·,?
NC(=O)c1cc(-c2ccccc2)nc2ccc(Br)cc12,4%,9%,-6,9%,·,21%
COc1ccc(OC)c(CN2CCN(C(=O)c3ccco3)CC2)c1,-3%,?,-3,6%,5%,-15%
CC1CN(C(=O)c2cccc(COc3ccc(Br)cc3)c2)CC(C)O1 (stereo unspecified),13µM*,21µM*,-15,-8%,-1%,-40%
CC(=O)c1cc2c(cc1NC(=O)CSc1nc3ccc(C)cc3[nH]1)OCO2,?,-10%,-74*,1%,0%,6%
Cc1cccc(N2CCN(C(=O)c3noc4c3CCCCC4)CC2)c1C,-51%,?,·,-12%,2%,?
N#C/C(=C\c1ccccc1[N+](=O)[O-])c1nc(C2CC2)cs1,?,?,-78*,-36%,10%,?
COCCNc1nc(NCCCN2CCCC2=O)c2sccc2n1,-6%,-3%,0,1%,·,0%
SMILES,TDP1 cell noCPT,DT40 TDP1 CPT,IL-1B inflam inh,HepG2 viability,TDP1 block,TGFb inhibitor
Cc1nc2ccc(C(=O)N(C)Cc3ccco3)cn2c1N(C)C(=O)CCc1ccccc1,-24%,?,-3,1%,·,7%
CC1(C)Cc2nc3sc4c(=O)n(CC(=O)NCc5ccco5)cnc4c3cc2CO1,8.2µM*,4.6µM*,36,-10%,6%,0%
NC(Cc1ccc(Cl)cc1)c1csc(Nc2ccc(C(=O)NCCCO)cn2)n1 (stereo unspecified),?,?,0,-36%,·,7%
O=C(N/N=C/c1c[nH]c2ccc(Br)cc12)c1ccn(Cc2ccc(Cl)cc2Cl)n1,21µM*,?,?,7%,2%,?
Cc1ccc(C(=O)Nc2ccc(Br)cc2)cc1S(=O)(=O)NCc1ccccc1,?,?,·,-54%,-1%[12.3 µM],16µM*
COc1ccc(N2CCCn3c2nc2c3c(=O)n(Cc3ccc(C)cc3)c(=O)n2C)c(OC)c1,?,?,-14,26%,8%,31%
O=C(NCc1ccco1)c1cc(-c2cccc(Cl)c2)on1,-10%,-6%,-6,-37%,0%,-1%
CCC(O)(CC)C(=O)N/N=C/c1cc(Br)cc(Br)c1O,15µM*,21µM*,77,-6%,11%,?
Cc1ccc(NC(=O)CN2C(=O)NC(Cc3ccccc3)C2=O)cc1Cl (stereo unspecified),?,?,-4,-40%,-1%,?
CC(C)N(C(=O)Cn1cc(S(=O)(=O)Cc2ccc(Cl)cc2)c2ccccc21)C(C)C,?,?,·,-1%,-5%,·
COc1ccccc1CCNCc1cc2cccc(C)c2nc1-c1cccs1,-10%,4%,·,·,·,·
Cc1cc(F)ccc1S(=O)(=O)Nc1ccccc1C(=O)Nc1ccccc1-c1nc2ccccc2[nH]1,7.3µM*,5.8µM*,-79*,7.9µM*,-1%,?
COc1ccc(C(O)c2nc(-c3ccc(F)cc3OC)cs2)cc1 (stereo unspecified),?,26µM*,-16,-8%,·,11%
O=C(Nc1ccccn1)c1onc2c1CCCC2,-21%,-16%,10,5µM*,4%,0%
CC(C)(C)NC(=O)C(c1ccccc1)N(C(=O)CNC(=O)c1cccs1)c1cccnc1 (stereo unspecified),-14%,-5%,-9,12%,·,5%
O=C(NCC1CC1)C1Cc2c(-c3ccc(Cl)cc3)ccnc2O1 (stereo unspecified),?,?,-21,-2%,·,-2%
CC(=O)c1cc(C(=O)Nc2cc(C)cc(C)c2)c2ccccn12,?,?,·,-44%,-6%,7%
COc1cccc(NC(=O)NCc2ccc3c(c2)CCN3C(=O)c2ccccc2)c1,?,?,·,-32%,8%,?
